MARV entry inh = inhibitors of Marburg virus binding or cell entry. Potency, µM (highest dose often 37.8 µM), inactives show at the top dose activity change, negative = inhibition, actives largely listed as inhibitors. AID 540276. 1.8% of 300,000 active. Marburg virus pseudotyped entry inhibition, cell reporter; calls by dose curve; tested in HEK293 cells; note: potency is the fitted concentration of half-maximal effect; % is set by controls: 0 for no effect and ±100 for the full control effect
Lassa entry inh = Lassa virus entry inhibition; 1.2% of 300,000 active; Potency, µM (titrated, usually from 37.9 µM), for inactives: at the highest dose activity change, negative = inhibition, usual class: inhibitors; AID 540256; Lassa virus pseudotype entry inhibition, cell reporter; calls by dose curve; tested in HEK293 cells; note: potency is the fitted concentration of half-maximal effect; % is set by controls: 0 for no effect and ±100 for the full control effect; nearly all actives have a fitted effect of over 50% in size
SARS PLP yeast = SARS-CoV PLP inhibition in yeast | S. cerevisiae expressing SARS-CoV PLpro, growth rescue | 0.19% of 330,000 active | AID 485353 | Potency, µM (highest dose often 32.9 µM), inactives show at the top dose activity, positive = growth rescue, most hits filed as activators; calls by dose curve; note: potency is the fitted concentration of half-maximal effect; 0% is about no effect; nearly all actives have a fitted effect of over 55% in size
HCMV antiviral = blocks human cytomegalovirus replication; HFF cells, HCMV-luciferase reporter, 72 h; hits give low values; activity change, negative = inhibition, % at 57.5 µM; 4.5% of 410,000 active; AID 1259415; in the data active = activity change below about -60%; inconclusive = no clear call, values can overlap the other calls; inactive = above about -39%; note: % is set by controls: 0 for no effect and ±100 for the full control effect
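Two-dose cell screen: HFF monolayers treated with compounds and infected with luciferase-expressing HCMV at 1 PFU/cell, 72 h at 37C, then lysed for luciferase measurement.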
HCV inh = HCV inhibition | Huh7.5.1 HCVcc-Cre infection, luciferase reporter, 44 h | Potency, µM (highest dose often 41.8 µM), without a hit: top-dose activity change, negative = inhibition, most hits filed as inhibitors | 3.4% of 340,000 active | AID 651820; active = well fitted inhibition curve with a large enough effect; inconclusive = small, poorly fitted or top-dose-only effect, or another doubt; inactive = no such curve, though single readings can be large or run the other way; note: potency is the fitted concentration of half-maximal effect; % is set by controls: 0 for no effect and ±100 for the full control effect
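Compounds are dispensed onto cells plated 4 h earlier at 1,000 per well, with HCVcc-Cre virus (about 0.5 moi) added next. Following 44 h of culture, luminescent signal is measured for 15 sec after 15 min with substrate at room temperature.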
FMDV inh = antivirals against foot and mouth disease virus; 1.2% of 410,000 active; FMDV antiviral cell-based qHTS; AID 1159524; Potency, µM (highest dose often 57.9 µM), for the others: at the top dose activity change, negative = inhibition, most hits filed as inhibitors; calls by dose curve; tested in HEK293T cells; note: read-out not given here; potency is the fitted concentration of half-maximal effect; % is set by controls: 0 for no effect and ±100 for the full control effect; nearly all actives have a fitted effect of over 45% in size
The depositor's hits bear a star; ? = inconclusive; / = not tested or not shown; ! = not confirmed by another sample; [ ] = another dose, or the depositor's remark. Compounds with a hit are over-represented: about 8% of the library has one in this group of screens.

SMILES	MARV entry inh	Lassa entry inh	SARS PLP yeast	HCMV antiviral	HCV inh	FMDV inh
O=C(NCc1ccncc1)c1cc(-c2ccc(Cl)cc2)oc1C(F)(F)F	/	/	-12.5%	-27.4	11.2µM*	?
CCOC(=O)c1c(C)nc2sc(C(N)=O)c(N)c2c1-c1ccccc1	-14.7%	-17.2%	7.7%	-62.0*	-21.2%	-20.2%
CCOCCCNC(=O)C(c1ccc(Cl)cc1)N(Cc1cccs1)C(=O)c1ccc(NC(C)=O)cc1 (centres undefined)	10µM*	?	/	-27.2	/	0.0%
CCN(CC)CCNC(=O)c1ccc(NC(=O)c2ccc(COc3ccccc3)cc2)cc1	?	16.1%[46.1 µM]	-3.3%	?	11.2µM*	-5.8%
O=S(=O)(CCSc1nc2ccccc2o1)c1nc2ccccc2s1	?	?	-33.3%	32.1	11.2µM*	15.8µM*
Cc1ccc2nc(/C(C#N)=C/c3ccc(-c4cccc([N+](=O)[O-])c4)o3)[nH]c2c1	5.5%	1.8%	2.3%	-62.2*	-26.6%	2.9%
C[C@H](C(=O)N[C@H](CO)c1ccccc1)N1Cc2ccc(N3CCOCC3)nc2C1=O	/	/	/	-4.6	/	/
Cc1cccc(C2c3[nH]c4ccccc4c3CCN2C(=O)c2nn(C)c(=O)c3ccccc23)n1 (centres undefined)	?	11.2µM*	0.0%	85.0	?	?
CC1(C)NC(=S)NC1=S	3.1%	13.4%	/	-99.6*	10.5%	-21.4%
CC(=O)N1CCN(c2ccc(NC(=O)c3ccc(C(C)(C)C)cc3)cc2)CC1	?	?	2.9%	-85.6*	?	/
COC(=O)c1cc(NC(=O)c2cc(-c3ccc(C(F)(F)F)cc3)oc2C(F)(F)F)ccc1N1CCOCC1	11.2µM*	?	0.3%	-94.0*	3.55µM*	?
COc1ccc(-n2c(-c3ccco3)nc3c(cnn3-c3ccc(C)cc3)c2=O)cc1	0.9%[46.1 µM]	?	0.1%	-4.9	?	39.8µM*!
O=C(CNc1cccc(S(=O)(=O)N2CCCC2)c1)Nc1cccc(F)c1	?	2.2%	-2.0%	-6.2	-6.8%	-22.8%
COc1cccc(-c2nn(C)c3sc(C(=O)N4CCN(c5cccc(C(F)(F)F)c5)CC4)cc23)c1	-1.8%[46.1 µM]	-27.0%[46.1 µM]	/	2.1	/	-26.1%
COc1ccc(-n2nc3c(N4CCC(C(=O)N5CCC(C)CC5)CC4)nnc(C)c3c2C)cc1	/	-5.3%[46.1 µM]	0.1%	-21.7	15.9%	-24.5%
CCOc1ccc(CCNC(=O)CN2CCN(Cc3ccc(F)cc3)C2=O)cc1OCC	1.8%	-0.6%	-4.7%	-27.9	?	-20.2%
CCN(CC)S(=O)(=O)c1ccc(NC(=O)c2nc3nc(C)cc(C)n3n2)cc1	/	/	-0.2%	?	/	/
Fc1ccc(Nc2nc(N3CCOCC3)c3ccccc3n2)cc1	15.8µM*	?	-5.7%	-6.9	-3.7%	?
COc1cc(OC)c(NC(=O)CC(c2cccs2)N2Cc3ccccc3C2=O)cc1Cl (centres undefined)	/	-17.8%[46.1 µM]	/	-36.4	/	36.2%
Cn1c(=O)c(/C=C/c2ccccc2)nc2ccccc21	?	-16.4%	16.6%	229.8	6.4%	-9.9%
CCCCN(C)CCNC(=O)c1ccc2c(=O)n(CCc3ccccc3)c(=O)[nH]c2c1	-12.6%[46.1 µM]	?	/	4.5	/	-4.6%
OCC1OC(n2ccc3c2ncn2ncnc32)C(O)C1O (centres undefined)	/	/	/	-94.9*	/	?
CCc1ccc(NCc2ccc(OC)c(Cn3ccnc3)c2)cc1	/	/	-5.6%	-63.7*	?	?
Cc1ccc(NCc2cccn2-c2nnc(N3CCC(C(=O)NCCc4ccccc4)CC3)s2)cc1	?	/	/	-39.0	/	2.1%
C(CCN1CCOCC1)CN1CCOCC1	/	/	/	61.9	/	-0.6%
COc1ncccc1C(=O)NC1CCCc2c1cnn2-c1ccc(C)c(C)c1 (centres undefined)	/	/	-9.6%	-23.2	?	-40.1%
COC(=O)C1(C)CN(S(=O)(=O)c2ccc(C)cc2)c2cc(OC)ccc2C1=O (centres undefined)	0.6%	?	-15.7%	-39.4	5.2%	?
CS(=O)(=O)Nc1ccc(C(=O)Nc2ccccc2Cl)cc1	14.9%[46.1 µM]	19.4%[46.1 µM]	0.2%	-34.0	-0.6%	9.2%

Compound activity deposited in PubChem BioAssay by National Center for Advancing Translational Sciences (NCATS).
